Measured values as given in the supplement of paper PMC6411743.
± gives the standard deviation of the averaged measurements. About 5,400 targets were measured; listed, in parts, are those with the largest changes and a random draw of the rest.

Compound: Nc1nc2c(ncn2[C@@H]2O[C@H](COP(=O)(O)OP(=O)(O)OP(=O)(O)O)[C@@H](O)[C@H]2O)c(=O)[nH]1 [guanosine triphosphate]
Test: NP40-soluble protein abundance relative to vehicle (solubility fold change) (ratio); higher = more soluble protein in presence of GTP
Procedure, shortened: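 Eight concentrations, 0.1 to 10 mM, were tested on Jurkat crude lysate for 10 min at room temperature and then 3 min at 37 °C, in three independent experiments. The lysate was solubilised with 0.8% NP40 and benzonase, ultracentrifuged, and the supernatant TMT-labelled for LC-MS/MS. Each value is the fold change against the detergent-processed vehicle in its own replicate, from vsn-normalised intensities.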

Chain of UniProt P49736 (P49736 whole entry): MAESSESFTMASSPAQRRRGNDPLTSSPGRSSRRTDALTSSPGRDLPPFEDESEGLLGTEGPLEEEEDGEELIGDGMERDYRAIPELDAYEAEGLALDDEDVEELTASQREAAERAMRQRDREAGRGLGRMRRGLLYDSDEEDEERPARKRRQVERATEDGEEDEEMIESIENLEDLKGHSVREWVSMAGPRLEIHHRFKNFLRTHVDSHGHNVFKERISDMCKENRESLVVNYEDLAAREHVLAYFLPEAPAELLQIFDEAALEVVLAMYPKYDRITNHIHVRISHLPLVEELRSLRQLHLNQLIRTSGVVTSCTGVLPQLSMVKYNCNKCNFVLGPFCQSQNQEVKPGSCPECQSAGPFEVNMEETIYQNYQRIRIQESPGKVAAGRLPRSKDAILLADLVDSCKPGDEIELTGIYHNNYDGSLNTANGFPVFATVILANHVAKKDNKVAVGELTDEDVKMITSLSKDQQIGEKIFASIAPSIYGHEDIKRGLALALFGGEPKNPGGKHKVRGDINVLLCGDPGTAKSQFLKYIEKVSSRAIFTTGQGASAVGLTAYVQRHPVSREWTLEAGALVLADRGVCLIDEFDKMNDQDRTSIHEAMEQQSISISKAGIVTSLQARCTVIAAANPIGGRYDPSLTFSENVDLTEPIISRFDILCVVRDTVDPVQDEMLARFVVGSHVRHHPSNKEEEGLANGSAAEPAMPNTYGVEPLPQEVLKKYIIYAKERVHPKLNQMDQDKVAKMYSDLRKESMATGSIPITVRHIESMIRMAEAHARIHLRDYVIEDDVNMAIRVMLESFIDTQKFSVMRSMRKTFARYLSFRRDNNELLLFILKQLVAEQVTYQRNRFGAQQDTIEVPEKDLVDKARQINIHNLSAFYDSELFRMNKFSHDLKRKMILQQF
Chain of UniProt P06729 (P06729 whole entry): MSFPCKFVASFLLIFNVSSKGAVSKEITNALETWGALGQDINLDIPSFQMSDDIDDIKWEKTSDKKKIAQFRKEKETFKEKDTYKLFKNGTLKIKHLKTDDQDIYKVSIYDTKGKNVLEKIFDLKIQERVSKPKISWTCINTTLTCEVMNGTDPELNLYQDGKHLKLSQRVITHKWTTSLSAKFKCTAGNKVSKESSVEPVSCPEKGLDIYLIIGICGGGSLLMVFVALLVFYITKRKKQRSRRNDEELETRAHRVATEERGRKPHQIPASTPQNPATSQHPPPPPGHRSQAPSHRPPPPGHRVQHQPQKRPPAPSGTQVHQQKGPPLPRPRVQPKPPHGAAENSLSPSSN
Chain of UniProt P38159 (P38159 whole entry): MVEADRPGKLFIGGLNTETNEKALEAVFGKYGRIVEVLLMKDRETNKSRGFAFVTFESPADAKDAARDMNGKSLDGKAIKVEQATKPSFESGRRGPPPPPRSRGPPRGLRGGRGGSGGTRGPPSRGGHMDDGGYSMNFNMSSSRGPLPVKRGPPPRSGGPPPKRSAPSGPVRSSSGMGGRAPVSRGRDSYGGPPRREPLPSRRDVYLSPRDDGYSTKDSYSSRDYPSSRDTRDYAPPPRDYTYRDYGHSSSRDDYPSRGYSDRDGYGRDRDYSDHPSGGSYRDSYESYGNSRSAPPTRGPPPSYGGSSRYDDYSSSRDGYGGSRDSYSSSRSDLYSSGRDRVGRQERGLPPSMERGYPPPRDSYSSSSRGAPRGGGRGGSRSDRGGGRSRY
Chain of UniProt P42696 (P42696 whole entry): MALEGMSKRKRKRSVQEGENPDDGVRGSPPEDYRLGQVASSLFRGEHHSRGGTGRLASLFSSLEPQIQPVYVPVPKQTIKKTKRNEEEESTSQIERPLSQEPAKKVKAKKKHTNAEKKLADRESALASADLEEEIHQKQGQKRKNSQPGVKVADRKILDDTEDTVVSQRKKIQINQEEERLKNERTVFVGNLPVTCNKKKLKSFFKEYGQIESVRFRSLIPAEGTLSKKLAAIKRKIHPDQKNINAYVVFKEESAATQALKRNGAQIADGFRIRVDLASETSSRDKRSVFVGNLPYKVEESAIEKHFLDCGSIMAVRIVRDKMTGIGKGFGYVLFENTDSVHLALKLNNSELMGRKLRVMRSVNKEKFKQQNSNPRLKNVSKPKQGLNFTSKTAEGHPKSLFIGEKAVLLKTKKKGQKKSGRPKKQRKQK
Chain of UniProt P25705 (P25705 whole entry): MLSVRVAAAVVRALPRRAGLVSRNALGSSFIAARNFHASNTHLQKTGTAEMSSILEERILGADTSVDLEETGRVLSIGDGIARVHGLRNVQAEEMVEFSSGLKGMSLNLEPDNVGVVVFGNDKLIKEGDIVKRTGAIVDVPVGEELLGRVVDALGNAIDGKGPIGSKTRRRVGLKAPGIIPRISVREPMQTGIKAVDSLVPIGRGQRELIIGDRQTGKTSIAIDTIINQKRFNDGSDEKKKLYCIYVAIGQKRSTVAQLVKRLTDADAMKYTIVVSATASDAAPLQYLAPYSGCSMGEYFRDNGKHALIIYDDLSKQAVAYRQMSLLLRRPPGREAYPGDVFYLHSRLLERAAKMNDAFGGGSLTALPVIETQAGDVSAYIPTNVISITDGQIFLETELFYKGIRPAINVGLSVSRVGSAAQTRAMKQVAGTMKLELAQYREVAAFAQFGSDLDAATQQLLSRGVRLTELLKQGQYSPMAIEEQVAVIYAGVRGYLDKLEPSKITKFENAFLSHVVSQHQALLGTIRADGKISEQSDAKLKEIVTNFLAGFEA
Chain of UniProt O60830 (O60830 whole entry, one chain of several): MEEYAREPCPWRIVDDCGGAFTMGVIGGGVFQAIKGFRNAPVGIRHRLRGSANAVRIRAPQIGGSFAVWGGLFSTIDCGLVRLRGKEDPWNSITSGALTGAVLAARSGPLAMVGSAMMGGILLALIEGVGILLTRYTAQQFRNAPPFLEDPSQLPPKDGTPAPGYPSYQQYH
Chain of UniProt P17900 (P17900 whole entry): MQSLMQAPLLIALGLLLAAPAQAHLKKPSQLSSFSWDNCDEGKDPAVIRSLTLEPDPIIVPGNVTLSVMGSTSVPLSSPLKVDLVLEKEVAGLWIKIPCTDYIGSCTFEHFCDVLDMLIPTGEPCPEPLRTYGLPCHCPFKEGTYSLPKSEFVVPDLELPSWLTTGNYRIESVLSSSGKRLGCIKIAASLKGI
Chain of UniProt O60508 (O60508 whole entry, one chain of several): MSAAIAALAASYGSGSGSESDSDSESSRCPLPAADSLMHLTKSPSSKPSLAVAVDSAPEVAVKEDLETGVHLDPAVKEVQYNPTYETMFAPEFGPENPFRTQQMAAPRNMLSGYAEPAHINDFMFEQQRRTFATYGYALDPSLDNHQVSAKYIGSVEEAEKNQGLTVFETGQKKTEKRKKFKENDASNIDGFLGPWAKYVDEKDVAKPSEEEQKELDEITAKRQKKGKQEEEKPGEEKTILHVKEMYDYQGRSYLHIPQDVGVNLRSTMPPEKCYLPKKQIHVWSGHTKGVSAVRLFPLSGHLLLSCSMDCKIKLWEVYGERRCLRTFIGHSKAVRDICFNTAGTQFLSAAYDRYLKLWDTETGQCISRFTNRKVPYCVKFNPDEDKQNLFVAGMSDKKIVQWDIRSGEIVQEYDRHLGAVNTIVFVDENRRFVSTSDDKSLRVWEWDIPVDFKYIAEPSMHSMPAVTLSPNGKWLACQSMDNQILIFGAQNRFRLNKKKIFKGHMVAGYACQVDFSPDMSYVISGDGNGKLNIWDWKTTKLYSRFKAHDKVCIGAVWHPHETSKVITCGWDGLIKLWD
Chain of UniProt P23025 (P23025 whole entry, one chain of several): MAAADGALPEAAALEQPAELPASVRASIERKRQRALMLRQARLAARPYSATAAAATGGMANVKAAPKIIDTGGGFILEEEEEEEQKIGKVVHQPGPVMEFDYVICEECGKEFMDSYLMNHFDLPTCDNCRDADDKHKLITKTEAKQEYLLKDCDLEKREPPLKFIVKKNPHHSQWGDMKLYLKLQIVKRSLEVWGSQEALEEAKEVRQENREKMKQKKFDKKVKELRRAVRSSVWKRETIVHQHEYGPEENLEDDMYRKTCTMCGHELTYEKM
Chain of UniProt P17096 (P17096 whole entry): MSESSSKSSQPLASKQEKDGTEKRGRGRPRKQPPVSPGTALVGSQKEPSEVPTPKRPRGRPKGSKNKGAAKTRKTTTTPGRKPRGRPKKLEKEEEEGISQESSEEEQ
Chain of UniProt P23246 (P23246 whole entry): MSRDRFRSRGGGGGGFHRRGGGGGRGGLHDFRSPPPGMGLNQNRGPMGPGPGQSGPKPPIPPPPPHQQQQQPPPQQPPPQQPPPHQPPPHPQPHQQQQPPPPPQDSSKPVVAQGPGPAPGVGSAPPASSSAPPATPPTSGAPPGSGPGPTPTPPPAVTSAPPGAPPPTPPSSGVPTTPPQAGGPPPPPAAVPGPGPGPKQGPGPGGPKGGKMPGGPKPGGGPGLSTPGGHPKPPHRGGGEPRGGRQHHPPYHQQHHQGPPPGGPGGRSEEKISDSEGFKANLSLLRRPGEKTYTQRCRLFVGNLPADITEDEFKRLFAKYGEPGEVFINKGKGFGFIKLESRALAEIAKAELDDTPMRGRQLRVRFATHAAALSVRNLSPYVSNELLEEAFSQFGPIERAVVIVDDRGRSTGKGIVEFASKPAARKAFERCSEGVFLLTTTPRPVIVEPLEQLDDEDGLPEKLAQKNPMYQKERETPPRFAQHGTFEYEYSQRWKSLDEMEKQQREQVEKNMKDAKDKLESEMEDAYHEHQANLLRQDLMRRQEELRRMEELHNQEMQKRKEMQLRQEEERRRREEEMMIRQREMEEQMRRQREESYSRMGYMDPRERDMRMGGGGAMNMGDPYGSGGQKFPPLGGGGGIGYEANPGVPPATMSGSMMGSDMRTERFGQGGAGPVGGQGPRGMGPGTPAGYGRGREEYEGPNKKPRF
Chain of UniProt P16401 (P16401 whole entry): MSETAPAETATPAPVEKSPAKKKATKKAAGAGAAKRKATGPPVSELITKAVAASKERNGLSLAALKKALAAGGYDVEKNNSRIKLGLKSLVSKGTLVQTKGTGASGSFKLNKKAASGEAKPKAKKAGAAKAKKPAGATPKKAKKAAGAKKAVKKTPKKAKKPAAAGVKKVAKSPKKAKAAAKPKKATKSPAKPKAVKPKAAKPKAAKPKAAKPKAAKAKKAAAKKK

Target	NP40-soluble protein abundance (concentration: 0.1mM)	NP40-soluble protein abundance (concentration: 0.5mM)	NP40-soluble protein abundance (concentration: 1mM)	NP40-soluble protein abundance (concentration: 2mM)	NP40-soluble protein abundance (concentration: 4mM)	NP40-soluble protein abundance (concentration: 6mM)	NP40-soluble protein abundance (concentration: 8mM)	NP40-soluble protein abundance (concentration: 10mM)
UniProt P17096|P17096-2	1.06 ± 0.062	1.06 ± 0.12	1.21 ± 0.081	1.33 ± 0.12	1.37 ± 0.14	1.69 ± 0.3	1.55 ± 0.21	2.02 ± 0.076
HIST1H1B (UniProt P16401)	0.956 ± 0.023	0.937 ± 0.02	1.09 ± 0.037	1.15 ± 0.014	1.22 ± 0.042	1.272 ± 0.012	1.22 ± 0.039	1.73 ± 0.19
POLR2E (UniProt P19388)	1.06 ± 0.11	1.09 ± 0.11	1.15 ± 0.16	1.19 ± 0.18	1.22 ± 0.18	1.19 ± 0.19	1.16 ± 0.16	1.11 ± 0.16
FXR2 (UniProt P51116)	1.08 ± 0.054	1.13 ± 0.081	1.27 ± 0.064	1.51 ± 0.14	1.8 ± 0.22	1.97 ± 0.25	2.13 ± 0.29	2.23 ± 0.35
UniProt P38159|P38159-2	1.02 ± 0.048	1.02 ± 0.027	1.18 ± 0.036	1.29 ± 0.043	1.47 ± 0.052	1.65 ± 0.1	1.8 ± 0.15	2.04 ± 0.32
J3KNV1|O60281|O60281-2 (UniProt O60281)	1.06 ± 0.041	1.05 ± 0.095	1.12 ± 0.066	1.09 ± 0.13	1.02 ± 0.051	1.04 ± 0.15	1.07 ± 0.057	1.05 ± 0.036
UniProt O60830|O60830-2|V9GYS0	1.82 ± 0.63	1 ± 0.039	0.957 ± 0.15	1.01 ± 0.13	1 ± 0.11	0.969 ± 0.13	0.942 ± 0.051	0.955 ± 0.045
J3QTA6|Q9BRQ6 (UniProt Q9BRQ6)	1 ± 0.084	1.01 ± 0.083	1.12 ± 0.14	1.15 ± 0.054	1.15 ± 0.09	1.16 ± 0.062	1.22 ± 0.12	1.26 ± 0.21
UniProt P06729	0.895 ± 0.023	0.902 ± 0.035	0.912 ± 0.02	0.88 ± 0.072	0.852 ± 0.038	0.89 ± 0.053	0.893 ± 0.036	0.903 ± 0.039
UniProt P49840	0.981 ± 0.028	1.03 ± 0.029	0.913 ± 0.022	0.939 ± 0.02	0.921 ± 0.044	0.925 ± 0.021	0.875 ± 0.051	0.888 ± 0.051
UniProt O60508|Q5SRN1	1.07 ± 0.031	1.1 ± 0.017	1.09 ± 0.022	1.072 ± 0.0076	1.05 ± 0.034	1.07 ± 0.053	1.11 ± 0.013	1.08 ± 0.042
PPIF (UniProt P30405)	0.881 ± 0.08	0.902 ± 0.067	0.863 ± 0.064	0.876 ± 0.078	0.853 ± 0.091	0.868 ± 0.087	0.836 ± 0.11	0.887 ± 0.079
RBM34 (UniProt P42696)	1.08 ± 0.0039	1.05 ± 0.034	1.14 ± 0.028	1.23 ± 0.065	1.41 ± 0.066	1.57 ± 0.12	1.68 ± 0.12	1.83 ± 0.066
MCM2 (UniProt P49736)	1.01 ± 0.052	1.07 ± 0.071	0.975 ± 0.074	0.985 ± 0.099	0.974 ± 0.1	0.983 ± 0.1	0.944 ± 0.083	0.929 ± 0.074
SFPQ (UniProt P23246)	0.998 ± 0.053	0.989 ± 0.086	1.03 ± 0.13	1.23 ± 0.14	1.61 ± 0.22	1.85 ± 0.28	2 ± 0.35	2.04 ± 0.36
BANF1 (UniProt O75531)	1.42 ± 0.34	2.98 ± 1.1	5.2 ± 3	5.54 ± 3.3	5.21 ± 3.3	5.08 ± 3	4.35 ± 2	5.71 ± 3.2
HMGN4 (UniProt O00479)	1.08 ± 0.057	1.06 ± 0.12	1.02 ± 0.12	1.31 ± 0.04	1.83 ± 0.15	2.26 ± 0.16	1.51 ± 0.74	4.79 ± 0.19
ANXA5 (UniProt P08758)	0.882 ± 0.07	0.908 ± 0.054	0.878 ± 0.077	0.854 ± 0.076	0.819 ± 0.073	0.843 ± 0.089	0.794 ± 0.081	0.809 ± 0.085
UniProt O75400|O75400-2|O75400-3	1.02 ± 0.05	1.11 ± 0.036	1.23 ± 0.083	1.25 ± 0.076	1.37 ± 0.21	1.52 ± 0.24	1.81 ± 0.37	1.89 ± 0.41
UniProt P23025|F2Z2T2	1.07 ± 0.044	1.08 ± 0.049	1.21 ± 0.054	1.02 ± 0.1	1.05 ± 0.074	1.08 ± 0.14	1.12 ± 0.028	1.08 ± 0.097
UniProt P25705|P25705-2	0.981 ± 0.022	1.04 ± 0.057	0.998 ± 0.062	1.01 ± 0.087	0.986 ± 0.088	1.03 ± 0.11	1.01 ± 0.11	0.995 ± 0.098
RPL21 (UniProt P46778)	0.981 ± 0.092	1 ± 0.082	1.05 ± 0.12	1.01 ± 0.14	0.914 ± 0.2	0.856 ± 0.19	0.72 ± 0.22	0.971 ± 0.23
GM2A (UniProt P17900)	0.851 ± 0.015	0.931 ± 0.022	0.876 ± 0.013	0.923 ± 0.1	0.853 ± 0.042	0.859 ± 0.013	0.856 ± 0.12	0.927 ± 0.067
P15531-2|P22392-2|Q32Q12 (UniProt Q32Q12+P22392+P15531)	0.983 ± 0.029	0.946 ± 0.049	0.903 ± 0.045	0.909 ± 0.068	0.9 ± 0.017	0.878 ± 0.04	0.822 ± 0.06	0.839 ± 0.025
HMGN1 (UniProt P05114)	1.26 ± 0.29	1.29 ± 0.33	1.39 ± 0.48	1.52 ± 0.48	1.34 ± 0.34	1.83 ± 0.67	1.66 ± 0.36	1.8 ± 0.33
K7EIY1|Q9Y421 (UniProt Q9Y421)	1.045 ± 0.0048	0.987 ± 0.15	1.07 ± 0.11	1.14 ± 0.14	1.25 ± 0.12	1.21 ± 0.2	1.24 ± 0.11	1.37 ± 0.088
UniProt O15260|O15260-2|Q5T8U5	1.13 ± 0.021	1.03 ± 0.05	1.05 ± 0.022	1.01 ± 0.07	1.04 ± 0.074	0.956 ± 0.055	1.03 ± 0.044	0.953 ± 0.03
UniProt O15042|O15042-2|E7ET15	1 ± 0.011	1.08 ± 0.013	1.15 ± 0.05	1.18 ± 0.094	1.24 ± 0.13	1.32 ± 0.14	1.4 ± 0.22	1.37 ± 0.23
